The values that follow come from PubChem BioAssay (Tox21).

Results filed as inconclusive are left out. Entries that show only a call come without a potency. Activity calls are given as the source filed them. Calls follow the shape of the dose curve; as a rule, active = well fitted curve in the direction sought with a large enough effect in the repeat runs; inconclusive = weak or mixed curves; inactive = no such curve, though single readings can be large; an effect the other way counts as inactive or inconclusive.
Potency is read from the fitted curve at half-maximal effect.

A short description of one assay: qHTS RealTime-Glo MT Cell Viability Assay in HEK293 cells - 16 hour (AID 1224872). Also: nearly all actives have a fitted effect of over 50% in size. As to activity change, negative = cytotoxicity: top concentration of the series differs between compounds. To be noted: RealTime-Glo luminescence; series mostly up to 76.8 µM. A digest of the protocol:
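Tox21 10K qHTS, HEK293, 600 cells/well, RealTime-Glo reagent co-dispensed with cells; 5 h preincubation, compound by pintool, 37 C, luminescence at 0–40 h.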
On to `CCc1c(Br)c(Br)c(Br)c(Br)c1Br`, for which the Potency result was “inactive”.
With `COc1cccc(O)c1`, the Potency entry is “inactive”.
With `CCCCOC(=O)C(C)CC` (configuration not stated), the Potency result was “inactive”.
For `CCOC(=O)COc1ccc(C)cc1`, the Potency entry is “inactive”.
For `CCCCN(C)C`, the Potency entry was “inactive”.
Same read-out and setting: in the case of `[O]=[Zr]` it was “inactive”.
On to `Cc1cnccn1`, for which the Potency entry was “inactive”.
For the molecule `OCCCS`, the Potency result is “inactive”.
`O=C(O)CCn1c2c(c3ccccc31)C[C@H](NS(=O)(=O)c1ccc(F)cc1)CC2`: the Potency entry was “inactive”.
Still for that read-out and setting: the entry for `Brc1ccccn1` is “inactive”; for `O=C1C=CC(=O)N1c1ccccc1` it is 15.5 µM (active); for `COc1cc(C(=O)NS(=O)(=O)c2ccccc2C)ccc1Cc1cn(C)c2ccc(NC(=O)OC3CCCC3)cc12` it is “inactive”.
Turning to `CCCCCCCCCCCCCc1ccccc1`, the Potency result was “inactive”.
As to `NCCCCCCNCCCCCCN`, the Potency entry is “inactive”.
As for `Cc1cccc(Br)c1`, the Potency result is “inactive”.
As to `CC(C)CCOCCC(C)C`, the Potency entry was “inactive”.
As for `CCc1cccc(C)c1`, the Potency entry was “inactive”.
On the same count and under the same terms, in the case of `Cc1cccc(C)n1` it was “inactive”.
On the same count and under the same terms, the entry for `c1cc2c3c(c1)ccc1cccc(c13)C2` is “inactive”.
As for `Clc1cccnc1`, the Potency result is “inactive”.
On to `Cc1ccc(O)cn1`, for which the Potency result is “inactive”.
`O=S(O)O`: the activity change, negative = cytotoxicity is 5.35% [at 15.8 µM] (inactive).
Regarding `C[Si](C)(C)Cl`, the Potency result is “inactive”.
The same measure, in the same setting: the entry for `CCOCN(C(=O)CS(=O)(=O)O)c1c(C)cccc1CC` is “inactive”; for `Cc1c(-c2ccc(O)cc2)n(Cc2ccc(OCCN3CCCCCC3)cc2)c2ccc(O)cc12` it is 2.68 µM (active); for `COc1ccc(C#N)cc1` it is “inactive”.
Regarding `C=CC(=O)OCCN(CC)CC`, the Potency entry is “inactive”.
Turning to `OCCC(O)CO` (configuration not stated), the Potency result is “inactive”.
With `Cn1cccc1`, the Potency result was “inactive”.
With `CCOC(OCC)C(=O)c1ccccc1`, the Potency entry is “inactive”.
With `CCCCCCCCCCCC(=O)N(CC)CC`, the Potency entry was “inactive”.
For the molecule `CC(=O)O[C@@H]1C[C@@H]2CC[C@@]1(C)C2(C)C`, the Potency entry was “inactive”.
Turning to `C=C(C)C(=O)OCCC[Si](Cl)(Cl)Cl`, the Potency result was “inactive”.
Still for that read-out and setting: the entry for `O=C(O)CCCCCCC(=O)O` is “inactive”; for `CCCCCCCCCCCCCOP(=O)(O)O` it is “inactive”.
In the case of `O=C1OC(OC(=O)c2cccnc2Nc2cccc(C(F)(F)F)c2)c2ccccc21` (configuration not stated), the Potency entry was “inactive”.

A further assay can be described thus: qHTS RealTime-Glo MT Cell Viability Assay in HepG2 cells - 8 hour (AID 1224873). Also: nearly all actives have a fitted effect of over 55% in size. To be noted: RealTime-Glo luminescence; series mostly up to 76.8 µM. In outline:
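Real-time viability: cells seeded at 600 per well together with NanoLuc and cell-permeant prosubstrate, compounds added after 5 h incubation. Luminescence tracked at 0, 8, 16, 24, 32 and 40 h of exposure.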
In general terms: In qHTS, concentration-response curves come from the screen itself.
Take `CCc1c(Br)c(Br)c(Br)c(Br)c1Br`: the Potency result was “inactive”.
Regarding `COc1cccc(O)c1`, the Potency entry is “inactive”.
For `CCCCOC(=O)C(C)CC` (configuration not stated), the Potency entry was “inactive”.
Take `CCOC(=O)COc1ccc(C)cc1`: the Potency entry is “inactive”.
As to `CCCCN(C)C`, the Potency entry was “inactive”.
For the molecule `[O]=[Zr]`, the Potency entry was “inactive”.
The same measure, in the same setting: the entry for `Cc1cnccn1` is “inactive”; for `OCCCS` it is “inactive”.
With `O=C(O)CCn1c2c(c3ccccc31)C[C@H](NS(=O)(=O)c1ccc(F)cc1)CC2`, the Potency result was “inactive”.
`Brc1ccccn1`: the Potency entry was “inactive”.
Take `O=C1C=CC(=O)N1c1ccccc1`: the Potency was 19.5 µM (active).
On to `COc1cc(C(=O)NS(=O)(=O)c2ccccc2C)ccc1Cc1cn(C)c2ccc(NC(=O)OC3CCCC3)cc12`, for which the Potency result is “inactive”.
Still for that read-out and setting: in the case of `CCCCCCCCCCCCCc1ccccc1` it was “inactive”; in that of `NCCCCCCNCCCCCCN`, “inactive”; in that of `Cc1cccc(Br)c1`, “inactive”.
Regarding `CC(C)CCOCCC(C)C`, the Potency entry was “inactive”.
Regarding `CCc1cccc(C)c1`, the Potency result is “inactive”.
With `Cc1cccc(C)n1`, the Potency result is “inactive”.
In the case of `c1cc2c3c(c1)ccc1cccc(c13)C2`, the Potency entry is “inactive”.
As for `Clc1cccnc1`, the Potency entry was “inactive”.
Regarding `Cc1ccc(O)cn1`, the Potency entry is “inactive”.
For `O=S(O)O`, the viability change, negative = cytotoxic was 3.13% [at 15.8 µM] (inactive).
Regarding `C[Si](C)(C)Cl`, the Potency result was “inactive”.
`CCOCN(C(=O)CS(=O)(=O)O)c1c(C)cccc1CC`: the Potency result was “inactive”.
For the molecule `Cc1c(-c2ccc(O)cc2)n(Cc2ccc(OCCN3CCCCCC3)cc2)c2ccc(O)cc12`, the Potency is 23.9 µM (active).
In the case of `COc1ccc(C#N)cc1`, the Potency entry is “inactive”.
For `C=CC(=O)OCCN(CC)CC`, the Potency entry was “inactive”.
As to `OCCC(O)CO` (configuration not stated), the Potency result was “inactive”.
Regarding `Cn1cccc1`, the Potency entry was “inactive”.
For `CCOC(OCC)C(=O)c1ccccc1`, the Potency result is “inactive”.
As to `CCCCCCCCCCCC(=O)N(CC)CC`, the Potency entry is “inactive”.
Still for that read-out and setting: in the case of `CC(=O)O[C@@H]1C[C@@H]2CC[C@@]1(C)C2(C)C` it was “inactive”; in that of `C=C(C)C(=O)OCCC[Si](Cl)(Cl)Cl`, “inactive”.
For `O=C(O)CCCCCCC(=O)O`, the Potency entry is “inactive”.
For the molecule `CCCCCCCCCCCCCOP(=O)(O)O`, the Potency entry is “inactive”.
In the case of `O=C1OC(OC(=O)c2cccnc2Nc2cccc(C(F)(F)F)c2)c2ccccc21` (configuration not stated), the Potency result was “inactive”.
